Source: PubChem BioAssay (NCATS)
Inconclusive results are not listed. A call without a number means that no potency is given here. Calls of active or inactive are those of the source. Calls come from the whole dose curve; as a rule, active = well fitted cell-killing curve with a large enough effect; inconclusive = small, poorly fitted or top-dose-only effect; inactive = flat fitted curve, though single readings scatter.

What was measured:
[1] = Cell Viability - LYMP2-011 (AID 969); conditions: LYMP2-011 lymphoblastoid cells viability; series mostly up to 92.2 µM; note: nearly all actives have a fitted effect of over 60% in size
In short: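 Cells seeded at 2500 per well rest 5 hr before compound addition, then incubate 24 hr at 37 C. CellTiter-Glo reagent is added for 30 min at room temperature before luminescence detection.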

[2] = Cell Viability - LYMP2-013 (AID 970); conditions: LYMP2-013 lymphoblastoid cells viability; series mostly up to 92.2 µM; note: nearly all actives have a fitted effect of over 55% in size
In short: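 In complete culture medium, human lymphoblastoid cells were dosed for 24 hr at 37 C, with tetraoctylammonium bromide (6.4pM to 92 uM) as positive control. Viability reflects luciferase-based ATP signal; AC50 derived from concentration-response curves.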

[3] = Cell Viability - LYMP2-015 (AID 971); conditions: LYMP2-015 lymphoblastoid cell viability; series mostly up to 92.2 µM; note: nearly all actives have a fitted effect of over 55% in size
In short: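 AC50 values reflect Hill-model fits of ATP-based luminescence (CellTiter-Glo) from a human lymphoblastoid line, 2500 cells/well, treated 24 hr at 37 C.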

[4] = Cell Viability - LYMP2-017 (AID 972); conditions: LYMP2-017 lymphoblastoid cell viability; series mostly up to 92.2 µM; note: nearly all actives have a fitted effect of over 55% in size
In short: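 In this qHTS format, lymphoblastoid cells in complete medium receive test compound for a day at 37 C before ATP content is quantified by luciferase luminescence. Reported AC50 figures come from standard Hill-equation curve fitting.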

[5] = Cell Viability - LYMP2-019 (AID 973); conditions: LYMP2-019 lymphoblastoid cell line viability; series mostly up to 92.2 µM; note: nearly all actives have a fitted effect of over 55% in size
In short: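 AC50 values come from Hill-equation modelling of qHTS concentration-response curves, where viability is measured as luciferase-based ATP luminescence in the lymphoblastoid line after 24 hr compound exposure in complete culture medium.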

[6] = Cell Viability - LYMP2-021 (AID 974); conditions: LYMP2-021 lymphoblastoid cells viability; series mostly up to 92.2 µM
In short: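 In qHTS format, compounds are tested against 2500 lymphoblastoid cells per well for 24 h; viable cell number is inferred from ATP-driven luciferase light, and Hill-equation fitting yields AC50 values.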

[7] = Cell Viability - LYMP2-023 (AID 975); conditions: LYMP2-023 lymphoblastoid cell viability; series mostly up to 92.2 µM
In short: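 In this qHTS, ATP-based luciferase luminescence (CellTiter-Glo) is quantified in human lymphoblastoid cells after 24 hr compound treatment at 37 C; tetraoctylammonium bromide serves as positive control. Concentration-response curves are Hill-fitted to give AC50.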

[8] = Cell Viability - LYMP2-025 (AID 976); conditions: LYMP2-025 lymphoblastoid cell viability; series mostly up to 92.2 µM
In short: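 Luminescent ATP readout after 24 hr treatment of a human lymphoblastoid line (LYMP2-025, 2500 cells/well, 37 C). Reagent developed 30 min at room temperature; AC50 fitted with the Hill equation.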

[9] = Cell Viability - LYMP2-002 (AID 977); conditions: LYMP2-002 lymphoblastoid cell viability, qHTS; series mostly up to 92.2 µM
In short: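 In this qHTS viability screen, 2500 human lymphoblastoid cells per well receive compound for 24 hr at 37 C, and luciferase-based ATP luminescence gives the viability signal. Tetraoctylammonium bromide serves as positive control.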

[10] = Cell Viability - LYMP2-006 (AID 978); conditions: LYMP2-006 lymphoblastoid cell viability, qHTS; series mostly up to 92.2 µM; note: nearly all actives have a fitted effect of over 60% in size
In short: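 Potency values are Hill-fit AC50s for decreases in intracellular ATP (CellTiter-Glo luminescence). LYMP2-006 lymphoblastoid cells, 2500 per well, were exposed to compound in complete culture medium for 24 hr at 37 C.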

[11] = Cell Viability - LYMP2-007 (AID 979); conditions: LYMP2-007 lymphoblastoid cell viability; series mostly up to 92.2 µM;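 note: cells exposed to compound for 24 h before reading; nearly all actives have a fitted effect of over 60% in size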
In short: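 Measured via luciferase-based ATP quantitation: lymphoblastoid cells, 24 hr compound exposure at 37 C, AC50 from Hill fits.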

[12] = Cell Viability - LYMP2-008 (AID 980); conditions: LYMP2-008 lymphoblastoid cell viability, qHTS; series mostly up to 92.2 µM; note: nearly all actives have a fitted effect of over 60% in size
In short: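 Measured: ATP-dependent luminescence, proportional to viable cell number, in human lymphoblastoid cells treated 24 hr with compound in complete culture medium. Values are AC50s from Hill-equation modelling of qHTS titrations.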

[13] = Cell Viability - LYMP2-010 (AID 981); conditions: LYMP2-010 lymphoblastoid cell viability, qHTS; series mostly up to 92.2 µM; note: nearly all actives have a fitted effect of over 55% in size
In short: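 This 24 hr viability screen uses LYMP2-010 lymphoblastoid cells, quantifies ATP via luciferase luminescence, and derives AC50 from Hill fits of qHTS concentration-response data.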

[14] = Cell Viability - LYMP2-012 (AID 982); conditions: LYMP2-012 lymphoblastoid cell viability qHTS; series mostly up to 92.2 µM
[15] = Cell Viability - LYMP2-014 (AID 983); conditions: LYMP2-014 lymphoblastoid cells, viability qHTS; series mostly up to 92.2 µM; note: nearly all actives have a fitted effect of over 50% in size
In short: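 Quantitative HTS in lymphoblastoid cells: 24 hr compound exposure, then CellTiter-Glo ATP luminescence. Positive control was tetraoctylammonium bromide, 6.4pM to 92 uM.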

[16] = Cell Viability - LYMP2-016 (AID 984); conditions: LYMP2-016 lymphoblastoid cell viability, qHTS; series mostly up to 92.2 µM; note: nearly all actives have a fitted effect of over 55% in size
In short: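 Cytotoxicity was scored by luminescent ATP content (CellTiter-Glo) after 24 h compound exposure at 37 C of a human lymphoblastoid line at 2500 cells/well. Concentration-response data were fitted to the Hill equation for AC50.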

[17] = Cell Viability - LYMP2-018 (AID 985); conditions: LYMP2-018 lymphoblastoid cells, viability (qHTS); series mostly up to 92.2 µM; note: nearly all actives have a fitted effect of over 50% in size; note: potency is the fitted concentration of half-maximal effect
In short: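 In this qHTS viability assay, cells are treated for 24 hr and cellular ATP is quantified by luciferase-based luminescence, with tetraoctylammonium bromide as positive control.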

[18] = Cell Viability - LYMP2-020 (AID 986); conditions: series mostly up to 92.2 µM; note: nearly all actives have a fitted effect of over 55% in size; note: potency is the fitted concentration of half-maximal effect
In short: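 Cells at 2500 per well receive a 24 hr compound exposure at 37 C. Viability is measured as ATP-dependent luciferase luminescence, with AC50 modeled from qHTS concentration-response curves.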

[19] = Cell Viability - LYMP2-022 (AID 987); conditions: LYMP2-022 lymphoblastoid cell viability; series mostly up to 92.2 µM; note: nearly all actives have a fitted effect of over 55% in size
In short: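 In this qHTS cytotoxicity screen, compound titrations were incubated 24 hr at 37 C with human lymphoblastoid cells in complete medium. Luciferase-based ATP luminescence provided the viability signal.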

[20] = Cell Viability - LYMP2-024 (AID 988); conditions: LYMP2-024 lymphoblastoid cell viability; series mostly up to 92.2 µM; note: nearly all actives have a fitted effect of over 60% in size; note: potency is the fitted concentration of half-maximal effect
In short: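 Cells at 2500 per well received compound for 24 hr after a 5 hr settling period. Viability was scored by CellTiter-Glo luminescence, with AC50 from Hill fits.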

SMILES	outcome [1]	outcome [2]	outcome [3]	outcome [4]	outcome [5]	outcome [6]	outcome [7]	outcome [8]	outcome [9]	outcome [10]	outcome [11]	outcome [12]	outcome [13]	outcome [14]	outcome [15]	outcome [16]	Potency [17]	Potency [18]	outcome [19]	Potency [20]
CCOc1ccc(NC(C)=O)cc1	inactive	inactive	inactive	inactive	inactive	inactive	inactive	inactive	inactive	inactive	inactive	inactive	inactive	inactive	inactive	inactive	inactive	inactive	inactive	inactive
OC[C@H]1O[C@@H]2O[C@H]3[C@H](O)[C@@H](O)[C@@H](O[C@H]4[C@H](O)[C@@H](O)[C@@H](O[C@H]5[C@H](O)[C@@H](O)[C@@H](O[C@H]6[C@H](O)[C@@H](O)[C@@H](O[C@H]7[C@H](O)[C@@H](O)[C@@H](O[C@H]8[C@H](O)[C@@H](O)[C@@H](O[C@H]1[C@H](O)[C@H]2O)O[C@@H]8CO)O[C@@H]7CO)O[C@@H]6CO)O[C@@H]5CO)O[C@@H]4CO)O[C@@H]3CO	inactive	inactive	inactive	inactive	inactive	inactive	inactive	inactive	inactive	inactive	inactive	inactive	inactive	inactive	inactive	inactive	inactive	inactive	inactive	inactive
O=C(O)c1ccc(S(=O)(=O)N(Cl)Cl)cc1	inactive	inactive	inactive	inactive	inactive	inactive	inactive	inactive	inactive	inactive	inactive	inactive	inactive	inactive	inactive	inactive	inactive	inactive	inactive	inactive
CCCN(CCC)S(=O)(=O)c1ccc(C(=O)O)cc1	inactive	inactive	inactive	inactive	inactive	inactive	inactive	inactive	inactive	inactive	inactive	inactive	inactive	inactive	inactive	inactive	inactive	inactive	inactive	inactive
CCCCC(CC)COC(=O)c1ccc(N(C)C)cc1 (stereo not given)	inactive	inactive	inactive	inactive	inactive	inactive	inactive	inactive	inactive	inactive	inactive	inactive	inactive	inactive	inactive	inactive	inactive	inactive	inactive	inactive
COc1cc([C@H]2Oc3cc([C@H]4Oc5cc(O)cc(O)c5C(=O)[C@@H]4O)ccc3O[C@@H]2CO)ccc1O	inactive	inactive	inactive	inactive	inactive	inactive	inactive	inactive	inactive	inactive	inactive	inactive	inactive	inactive	inactive	inactive	inactive	inactive	inactive	inactive
NCCNc1cccc2ccccc12	inactive	inactive	inactive	inactive	inactive	inactive	inactive	inactive	inactive	inactive	inactive	inactive	inactive	inactive	inactive	inactive	inactive			inactive
COc1ccc(C(=O)c2ccccc2)c(O)c1	inactive	inactive	inactive	inactive	inactive	inactive	inactive	inactive	inactive	inactive	inactive	inactive	inactive	inactive	inactive	inactive	inactive	inactive	inactive	inactive
NC(=O)c1ccccc1O	inactive	inactive	inactive	inactive	inactive	inactive	inactive	inactive	inactive	inactive	inactive	inactive	inactive	inactive	inactive	inactive	inactive	inactive	inactive	inactive
C/C=C/c1ccc(O)c(OC)c1	inactive	inactive	inactive	inactive	inactive	inactive	inactive	inactive	inactive	inactive	inactive	inactive	inactive	inactive	inactive	inactive	inactive	inactive	inactive	inactive
Oc1c(Cl)cc(Cl)c(Cl)c1Cc1c(O)c(Cl)cc(Cl)c1Cl																	25.1 µM (active)	15.8 µM (active)		39.8 µM (active)
COc1ccc(C(Cl)=C(c2ccc(OC)cc2)c2ccc(OC)cc2)cc1	inactive	inactive	inactive	inactive	inactive	inactive	inactive	inactive	inactive	inactive	inactive	inactive	inactive	inactive	inactive	inactive	inactive	inactive	inactive	inactive
C=C[C@H]1CN2CC[C@H]1C[C@@H]2[C@@H](O)c1ccnc2ccc(OC)cc12	inactive	inactive	inactive	inactive	inactive	inactive	inactive	inactive	inactive	inactive	inactive	inactive	inactive	inactive	inactive	inactive		inactive	inactive	inactive
CCOc1ccccc1C(N)=O	inactive	inactive	inactive	inactive	inactive	inactive	inactive	inactive	inactive	inactive	inactive	inactive	inactive	inactive	inactive	inactive	inactive	inactive	inactive	inactive
